# KCNQ2 pot – enhances the rat KCNQ2 potassium channel | B-score at 10 µM | CHO-K1 KCNQ2, FluxOR thallium flux fluorescence; stronger effect = higher value | 310,000 compounds, 0.54% hits | AID 2239 | O88943;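 active = fluorescence ratio B-score at least 3 SD of library B-scores, with initial fluorescence B-score within 3 of them, cut at about 5.3 in these data; same plate scores as AID 2156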;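 also: B-score of peak minus minimum over baseline fluorescence ratio after K+ and Tl+ stimulus; positive B-score means potentiation of KCNQ2 with more thallium influx and brighter signal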
# Target sequence (O88943 whole entry, looked up): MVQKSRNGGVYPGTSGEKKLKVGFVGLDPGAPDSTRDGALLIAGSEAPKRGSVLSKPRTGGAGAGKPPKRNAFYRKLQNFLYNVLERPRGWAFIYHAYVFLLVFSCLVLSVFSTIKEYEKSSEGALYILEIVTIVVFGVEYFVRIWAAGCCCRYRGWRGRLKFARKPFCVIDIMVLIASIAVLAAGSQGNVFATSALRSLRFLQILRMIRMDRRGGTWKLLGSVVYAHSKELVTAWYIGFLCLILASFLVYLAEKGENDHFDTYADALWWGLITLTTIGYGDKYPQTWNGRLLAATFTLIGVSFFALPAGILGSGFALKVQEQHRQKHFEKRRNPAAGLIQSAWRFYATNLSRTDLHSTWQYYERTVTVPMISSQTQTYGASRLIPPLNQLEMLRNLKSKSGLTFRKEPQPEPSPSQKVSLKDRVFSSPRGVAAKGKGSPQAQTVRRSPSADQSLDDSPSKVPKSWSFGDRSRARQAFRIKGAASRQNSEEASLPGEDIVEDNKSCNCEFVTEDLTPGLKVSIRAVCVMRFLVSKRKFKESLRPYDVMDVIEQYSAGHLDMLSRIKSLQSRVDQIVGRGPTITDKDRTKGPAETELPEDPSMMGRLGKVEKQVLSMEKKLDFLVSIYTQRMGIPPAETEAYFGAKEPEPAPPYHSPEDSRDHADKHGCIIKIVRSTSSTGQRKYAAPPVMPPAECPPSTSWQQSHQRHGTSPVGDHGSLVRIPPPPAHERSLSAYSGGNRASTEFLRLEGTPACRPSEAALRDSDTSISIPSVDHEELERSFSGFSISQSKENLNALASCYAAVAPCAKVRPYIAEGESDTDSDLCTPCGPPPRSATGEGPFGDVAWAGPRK
# KCNQ2 inh – blocks the rat KCNQ2 potassium channel. O88943. CHO-K1 KCNQ2, FluxOR thallium flux, 20 min; stronger effect = lower value. B-score at 10 µM. 310,000 compounds, 1.1% hits. AID 2156;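 active = fluorescence ratio B-score at most minus 3 library SDs, with starting brightness B-score within 2 library SDs, cut at about -5.5 in these data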
# Kir21 confirm – confirmation of mouse Kir2.1 potassium channel inhibitors; Tl flux remaining, % of negative control (stronger effect = lower value), % at 10 µM; 2,300 compounds, 41% hits; AID 2032; Kir2.1-expressing cells, FluxOR thallium flux fluorescence; stronger effect = lower value; shares compounds with KCNQ2 pot;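 active = Primary-screen hit whose thallium flux fell at least 3 control SD below untreated wells in both duplicates, with normal baseline fluorescence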;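 also: 0% = blank wells without stimulus and 100% = stimulated no-compound controls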
# HEK293 ctr – parental HEK293 activity in Kir2.1 inhibitor counter-screen; FluxOR signal as % of negative control (100 = no effect), % at 10 µM; parental HEK293 cells, FluxOR thallium flux fluorescence; 0% = unstimulated blank wells; 2,300 compounds, 19% hits; AID 2105; shares compounds with KCNQ2 pot;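 active = dye signal at least 3 control SD above or below untreated wells in both duplicates, raw fluorescence within 3, either direction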;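 also: percent is based on the flux ratio of peak minus minimum fluorescence over baseline F0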
# CHO-K1 Tl ctr – alters thallium flux in parental CHO-K1 cells, KCNQ2 counter-screen. shares compounds with KCNQ2 pot. FluxOR thallium flux fluorescence; zero = vehicle mean+3SD, 100% = vehicle-minus-blank window. activity increase over 3SD of controls, % at 10 µM. 1,200 compounds, 43% hits. AID 2282;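 active = signal rise of at least 3 SD above the untreated control mean, in both duplicate wells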;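 also: counter screen of KCNQ2 potentiator hits so any rise reflects channel-independent effects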
# KCNQ1 pot spec – tests whether KCNQ2 potentiators also act on human KCNQ1; shares compounds with KCNQ2 pot; CHO KCNQ1 stable, FluxOR thallium flux fluorescence; beyond 3SD, as % of vehicle-control signal; activation over 3SD threshold, % at 10 µM; 1,200 compounds, 28% hits;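 active = fluorescence ratio rise of at least 3 SD of vehicle wells above their mean, in both replicate wells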;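 also: 0% = vehicle mean plus 3 SD and 100% = vehicle minus unstimulated blank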
# KCNQ2 pot conf – rat KCNQ2 channel potentiator confirmation. shares compounds with KCNQ2 pot. CHO-KCNQ2 cells, FluxOR thallium flux fluorescence. potentiation, less the hit threshold, % at 10 µM. 1,200 compounds, 68% hits;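 active = fluorescence ratio rising 3 SD or more over the vehicle control mean in both replicates, plus primary screen hit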;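 also: peak minus minimum thallium fluorescence divided by baseline after K/Tl stimulus; 0% = vehicle mean plus 3 SD and 100% = vehicle minus unstimulated blank difference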
# Kir21 spec – tests whether KCNQ2 potentiators also affect mouse Kir2.1. shares compounds with KCNQ2 pot. HEK293 Kir2.1, FluxOR thallium flux fluorescence. activity over 3SD threshold, % at 10 µM. 1,200 compounds, 2% hits. AID 2345;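 active = fluorescence ratio rise of at least 3 SD above the vehicle-control mean, seen in both replicates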;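 also: 0% = vehicle mean plus 3 SD and 100% = vehicle minus no-stimulus blank window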
# KCNQ2 W236L pot – rat KCNQ2 W236L mutant potentiation by KCNQ2 potentiators. CHO KCNQ2-W236L, automated patch clamp current. AID 2558. current increase over 3SD of negative controls (%), stronger effect = higher value, % at 25 µM. shares compounds with KCNQ2 pot. 940 compounds, 10% hits;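 active = current increase at least 3 SD of the untreated controls above them in both duplicate recordings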
# * = called active by the depositor; i = inactive; . = no result given. A selection: hits, their analogues and other compounds. The true share with any hit is near 1.6%.
SMILES,KCNQ2 pot,KCNQ2 inh,Kir21 confirm,HEK293 ctr,others
O=C(Nc1nc2ccccc2s1)c1ccc(N2CCCCC2)c([N+](=O)[O-])c1,.,i,.,.,
CC(C)N1CC(C(=O)Nc2ccc(F)c(Cl)c2)CC1=O (stereo not given),.,i,.,.,
COc1ccc(Br)cc1CN(C)CC(O)COc1ccc(Br)cc1 (stereo not given),-6.3,-6.3*,70%*,i,
CN(Cc1ccsc1)C(=O)CCc1nnc(CCCc2ccccc2)o1,.,i,.,.,
COc1ccc(NC(=O)C(=O)NNC(=O)c2cccs2)c(OC)c1,8.6*,i,i,240%*,CHO-K1 Tl ctr=-4;KCNQ1 pot spec=19*;KCNQ2 pot conf=6.9*;Kir21 spec=-46;KCNQ2 W236L pot=i
CCCCOC(=O)Cn1c(=O)n(CC(=O)OCCCC)c2ccccc21,.,i,i,i,
CCOC(=O)C1CCN(Cc2c(O)ccc3ccccc23)CC1,0.29,i,70%*,i,
COc1cc(CNCc2ccccn2)ccc1OCc1c(Cl)cccc1Cl,0.47,i,40%*,i,
CC(C)(C)C(=O)NC(=S)NNC(=O)C(c1ccccc1)c1ccccc1,6.6*,i,i,66%*,CHO-K1 Tl ctr=-5;KCNQ1 pot spec=-13;KCNQ2 pot conf=-12;Kir21 spec=-22
CCOc1ccc(/C=C/[N+](=O)[O-])c2ccccc12,.,i,i,i,
CCOC(=O)c1[nH]c(C)c(C(=O)OCC(=O)Nc2sc3c(c2C#N)CCCCC3)c1C,0.03,i,.,.,
Cn1c(SCC(=O)Nc2ccc3c(c2)OCCO3)nnc1C1CC1,0.6,i,.,.,
CCCCc1ccc(-c2ccc(Br)cc2O)nc1,6*,i,i,i,CHO-K1 Tl ctr=-11;KCNQ1 pot spec=59*;KCNQ2 pot conf=-9;Kir21 spec=-30
OC(CNCc1ccccc1)(c1ccc(F)cc1)c1ccc(F)cc1,.,i,38%*,i,
CN(Cc1ccccc1)c1nc(-c2cccc([N+](=O)[O-])c2)nc2ccccc12,.,i,.,.,
CC1=NN(C(=O)COc2ccccc2)C(O)(c2ccccc2)C1 (stereo not given),0.2,i,.,.,
O=[N+]([O-])c1ccc(NC(=S)NCc2ccc(F)cc2)cc1,21*,i,.,.,CHO-K1 Tl ctr=-7;KCNQ1 pot spec=11*;KCNQ2 pot conf=42*;Kir21 spec=-51;KCNQ2 W236L pot=i
CC(NC(=O)c1ccccc1NC(=O)CSc1nnnn1C)c1ccccc1 (stereo not given),0.48,i,.,.,
Oc1ccccc1CNc1cccc2cccnc12,.,i,.,.,
COc1ccc(C)cc1N(CC(=O)Nc1ccc(S(=O)(=O)N2CCCC2)cc1)S(C)(=O)=O,0.73,i,.,.,
Cc1cccc(OCC(O)CN2CCNCC2)c1 (stereo not given),0.24,i,.,.,
COC(=O)/C(=N\Nc1ccc(Cl)cc1)Sc1nnc(-c2ccc(OC)cc2)n1C,.,i,.,.,
CCOc1ccc(S(=O)(=O)NC(C)C(=O)NCc2cccnc2)cc1 (stereo not given),.,i,.,.,
CC(=O)N1CCC(C(=O)c2ccc(Cl)cc2)CC1,.,i,.,.,
c1ccc2c(CN3CCSCC3)cccc2c1,.,i,.,.,
SMILES,KCNQ2 pot,KCNQ2 inh,Kir21 confirm,HEK293 ctr,others
COC(=O)CSc1n[nH]c(-c2ccncc2)n1,0.64,i,.,.,
COC(=O)c1cn(NC(=O)CCC2CCCC2)c(=O)c2ccccc12,28*,i,i,i,CHO-K1 Tl ctr=104*;KCNQ1 pot spec=-14;KCNQ2 pot conf=122*;Kir21 spec=-27;KCNQ2 W236L pot=i
Cc1cc(C)c(C)c(S(=O)(=O)NCc2ccc(C(=O)N3CCN(C)CC3)cc2)c1C,0.01,i,.,.,
COc1ccc(NC(=O)C(=O)NNC(=O)c2cccs2)cc1,3.3,i,.,.,
O=C(Nc1ccc(O)c2c(=O)cc(-c3ccccc3Cl)oc12)c1ccc(F)cc1,1.5,i,.,.,
COC(=O)CSc1[nH]c2ccc(Br)cc2c1[N+](=O)[O-],6.5*,i,i,i,CHO-K1 Tl ctr=-22;KCNQ1 pot spec=-13;KCNQ2 pot conf=-24;Kir21 spec=-23
Cc1cc(OCC(=O)Nc2ccc(CN3CCOCC3)cc2)c2c(C)c(C)c(=O)oc2c1,.,i,.,.,
CC(C)(C)NC(=O)CSc1nc(Cc2ccccc2)nc2ccccc12,.,i,.,.,
CN(C)C(=O)[C@H]1C[C@H]1[C@@H](O)[C@H](CO)NC(=O)[C@H](COCc1ccccc1)NC(=O)OC(C)(C)C,.,i,.,.,
O=C(CCc1ccncc1)N1CCCC(Nc2ccc(F)c(F)c2)C1 (stereo not given),.,i,.,.,
Cc1cccc(COCC(Cc2ccccc2)N2CCN(C(=O)c3cccc(Cl)c3)CCC2=O)c1 (stereo not given),.,i,.,.,
COc1ccc(/C=N/NC(=O)c2cc3c(ccc4ccccc43)o2)cc1OC,0.7,i,.,.,
O=S(=O)(NC1=NCCC1)c1ccc(F)cc1F,0.53,i,.,.,
COc1ccc(S(=O)(=O)n2ccc(-c3ccc4c(c3)CCC(C)(C)O4)n2)cc1,8.2*,i,i,i,CHO-K1 Tl ctr=3.8*;KCNQ1 pot spec=-18;KCNQ2 pot conf=-10;Kir21 spec=-29
N#Cc1c(OCC(=O)c2ccccc2)nc2c(c1-c1ccco1)CCc1ccccc1-2,20*,i,i,145%*,CHO-K1 Tl ctr=2.2*;KCNQ1 pot spec=-3;KCNQ2 pot conf=42*;Kir21 spec=-37;KCNQ2 W236L pot=i
O=C(c1ccc(Br)cc1)N(Cc1nc2ccccc2c(=O)[nH]1)C1CCCC1,.,i,.,.,
NS(=O)(=O)c1ccc(NC(=O)CCC(=O)c2ccc(Cl)s2)cc1,0.14,i,.,.,
COCCCNC(=O)C1CCC(CNS(=O)(=O)c2ccc(C)cc2)CC1 (stereo not given),.,i,.,.,
CCOCCCn1c(C)nc2c(c1=O)c1nc3ccccc3nc1n2-c1ccc(C)cc1,.,i,.,.,
CC(C)(C)NC(=O)c1cnn(-c2ccccc2)c1NC(=O)c1ccccc1,.,i,.,.,
CC1CC(C)CN(C(=O)CN(C)S(=O)(=O)c2ccc3c(c2)c(=O)n(C)c(=O)n3C)C1 (stereo not given),0.42,i,.,.,
O=S(=O)(Nc1ccccc1N1CCOCC1)c1ccc(F)c(Cl)c1,.,i,46%*,i,
CC1CCN(CCCNC(=O)c2ccc(CSCc3cccc(Cl)c3)o2)CC1,.,i,37%*,i,
CC(=O)Nc1ccc(S(=O)(=O)Nc2cccc(-n3c(C)nc4ccccc4c3=O)c2)cc1,2.3,i,.,.,
Cc1ccn2cc(C34CC5CC(CC(C5)C3)C4)nc2c1,.,i,.,.,
O=C(NC(Cc1ccccc1)C(=O)O)/C(=C\c1ccc(Cl)cc1)NC(=O)c1ccco1 (stereo not given),.,i,.,.,
